Laboratory results published in PubChem BioAssay (NCATS).
Inconclusive results are not listed. Entries that show only a call come without a potency. Calls of active or inactive are those of the source. Calls follow the shape of the dose curve; as a rule, active = well fitted inhibition curve with a large enough effect; inconclusive = small, poorly fitted or top-dose-only effect; inactive = flat fitted curve, though single readings scatter.

These molecules were tested on CRL-7250 (assay: qHTS assay to identify novel small-molecules to repurpose for Merkel cell carcinoma treatment (AID 1296009; also: nearly all actives have a fitted effect of over 60% in size)). Conditions: MCC and control cell lines, CellTiter-Glo viability, 72 h; series mostly up to 92 µM.
In short: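 Viability readout: ATP luminescence (CellTiter-Glo) after 72 hr drug exposure at 37 degree celsius. Dose-response format was 8 points for NPC and 11 points for MIPE; data normalized to in-plate controls.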
In the case of `COc1cc(C(CO)C(OC2OC(CO)C(O)C(O)C2O)c2ccc(O)c(OC)c2)ccc1O` (stereo unspecified), the Potency is reported as “inactive”. For `CCC1OC(=O)C(C)CC(C)C(=O)/C(C)=C/C(C)C(=O)/C=C/C1(C)O` (stereo unspecified), the Potency was “inactive”. `COC(=O)C(CC1CCCC1)c1ccc(S(C)(=O)=O)cc1` (stereo unspecified) was tested, and the Potency was “inactive”. For `C=C[C@H]1[C@H](O[C@@H]2O[C@H](CO[C@@H]3OC[C@](O)(CO)[C@H]3O)[C@@H](O)[C@H](O)[C@H]2O)OC=C2C(=O)OCC[C@H]21`, the Potency was “inactive”. `CN1C(=O)c2ccccc2-n2c(nc3ccccc3c2=O)/C1=C/c1ccccc1` was tested, and the Potency was “inactive”. For `CC(=O)O[C@@H]1[C@H]2[C@@H](OC(=O)c3ccccc3)[C@@H](C)C[C@]2(O)[C@H](OC(C)=O)[C@@]2(C)[C@@H]3CC(C)(C)C(=O)[C@]3(OC(C)=O)C[C@@]12C`, the Potency was “inactive”. In the case of `COc1cc(O)cc(C)c1C(=O)O[C@H]1[C@@H](OC(C)=O)[C@H](n2ccc(=O)[nH]c2=O)O[C@@H]1CO`, the Potency is reported as “inactive”. With `COc1ccc(/C=C/C(=O)O[C@@H]2[C@@H](OC(C)=O)[C@@H](OC(C)=O)[C@H](O[C@H]3[C@@H]4C=CO[C@@H](O[C@@H]5O[C@H](CO)[C@@H](O)[C@H](O)[C@H]5O)[C@@H]4[C@@]4(CO)O[C@@H]34)O[C@H]2C)cc1` the Potency was “inactive”. In the case of `CC1CCCCCCCc2cc(O)cc(O)c2C(=O)O1` (stereo unspecified), the Potency is reported as “inactive”. `C=C[C@H]1C(O[C@@H]2O[C@H](CO)[C@@H](O)[C@H](O)[C@H]2O)OC=C2C(=O)N3CCc4c([nH]c5ccccc45)C3CC21` (stereo partly specified) was tested, and the Potency was “inactive”. For `COc1ccc(S(=O)(=O)Nc2c(C)cc(C)cc2C)cc1`, the Potency was “inactive”. With `CC(O)C(C)n1ncn(-c2ccc(N3CCN(c4ccc(OCC5COC(Cn6cncn6)(c6ccc(Cl)cc6Cl)O5)cc4)CC3)cc2)c1=O` (stereo unspecified) the Potency was “inactive”. For `Cc1occc(=O)c1O[C@@H]1O[C@H](CO[C@@H]2OC[C@](O)(CO)[C@H]2O)[C@@H](O)[C@H](O)[C@H]1O`, the Potency was “inactive”. For `CC/C=C\[C@H](O)[C@H](O)C1=C(C)C(=O)[C@]2(O1)C(=O)N[C@@](O)(C(=O)c1ccccc1)[C@@H]2O`, the Potency was “inactive”. For `CC(C)(C)NCCCNC(=O)c1cccc(Br)c1`, the Potency was “inactive”. With `C=C[C@H]1CN2CC[C@H]1C[C@@H]2C(O)c1ccnc2ccc(OC)cc12` (stereo partly specified) the Potency was “inactive”. In the case of `O=C(Nc1ccccc1-c1cn2c(CN3CCNCC3)csc2n1)c1ccc2ccccc2n1`, the Potency is reported as “inactive”. In the case of `COc1ccc(C2(O)c3c(ccc4c3OC(C)(CCC=C(C)C)C=C4)NC(=O)C2OC)cc1` (stereo unspecified), the Potency is reported as “inactive”. `C=C1CC23CC1CCC2C12OC(=O)C(C)(CCC1O)C2C3C(=O)O` (stereo unspecified) was tested, and the Potency was “inactive”. In the case of `COC(=O)C1=CO[C@@H](O[C@@H]2O[C@H](CO)[C@@H](O)[C@H](O)[C@H]2O)[C@H]2[C@@H]1[C@H](O)C[C@]2(C)O`, the Potency is reported as “inactive”. With `CC(C)(Oc1ccc(-c2nc3cc(Cl)ccc3s2)cc1)C(=O)O` the Potency was “inactive”. `CC1=C2CC(=O)C(C)CC/C=C(\C)CC2OC1=O` (stereo unspecified) was tested, and the Potency was “inactive”. With `CC(=O)C1CCC(=O)N1Cc1ccccc1` (stereo unspecified) the Potency was “inactive”. With `O=C(O)CCc1cc2ccoc2cc1O[C@@H]1O[C@H](CO)[C@@H](O)[C@H](O)[C@H]1O` the Potency was “inactive”. For `CC(C)c1c(O)ccc2c1CC[C@H]1C(C)(C)CCC[C@]21C`, the Potency was “inactive”. In the case of `NC(=O)[C@H](O[C@@H]1O[C@H](CO)[C@@H](O)[C@H](O)[C@H]1O)c1ccccc1`, the Potency is reported as “inactive”. For `COc1cc(C[C@H]2COC(=O)[C@@H]2Cc2ccc(O)c(OC)c2)ccc1O`, the Potency was “inactive”. In the case of `C=C1CCC2[C@@](C)(C=O)CCC[C@]2(C)[C@H]1CC/C(C)=C/CO` (stereo partly specified), the Potency is reported as “inactive”. In the case of `CCC(O)C(C)C1CCC(C(C)C(=O)O)O1` (stereo unspecified), the Potency is reported as “inactive”. `C/C=C1\[C@H](O[C@@H]2O[C@H](CO)[C@@H](O)[C@H](O)[C@H]2O)OC=C(C(=O)OC)[C@H]1CC(=O)OC` was tested, and the Potency was “inactive”. For `CC(C)(CO)c1cc2cc(NC(=O)C3(c4ccc5c(c4)OC(F)(F)O5)CC3)c(F)cc2n1CC(O)CO` (stereo unspecified), the Potency was “inactive”. `COc1ccc(CNCc2cccc3ccccc23)cc1` was tested, and the Potency was “inactive”. `CC(=O)OC1CC(=O)C2(C)C3CC4=C(OC(C)CC4=O)OC3(C)CCC2C1(C)C` (stereo unspecified) was tested, and the Potency was “inactive”. With `OCC1=CC[C@@H]2C=CO[C@@H](O[C@@H]3O[C@H](CO)[C@@H](O)[C@H](O)[C@H]3O)[C@H]12` the Potency was “inactive”. For `C=CC(C)(CC/C=C(\C)C(=O)OC)OC1OC(COC(=O)CC(C)(O)CC(=O)O)C(OC2OC(CO)C(O)C(O)C2O)C(O)C1O` (stereo unspecified), the Potency was “inactive”. In the case of `Cc1occc(=O)c1O[C@@H]1O[C@H](COC(=O)CC(C)(O)CC(=O)O)[C@@H](O)[C@H](O)[C@H]1O` (stereo partly specified), the Potency is reported as “inactive”.
